The term AC50 denotes the concentration giving half of the maximal activity seen.

The source made the active and inactive calls. The call rests on the fitted dose curve.

For this assay the following is noted: Ebola virus entry cell assay, ratio channel.
As to `CC(C)CN(C[C@@H](O)[C@H](Cc1ccccc1)NC(=O)O[C@H]1CO[C@H]2OCC[C@H]21)S(=O)(=O)c1ccc(N)cc1`, the outcome was inactive.

As for `C[C@]12C=CC(=O)N[C@@H]1CC[C@@H]1[C@@H]2CC[C@]2(C)[C@@H](C(=O)Nc3cc(C(F)(F)F)ccc3C(F)(F)F)CC[C@@H]12`, the result was inactive.

As to `CO[C@@H]1[C@@H](O[C@@H]2O[C@H](C)[C@@H](O[C@H]3C[C@@](C)(O)[C@@H](O)[C@H](C)O3)[C@H](N(C)C)[C@H]2O)[C@@H](CC=O)C[C@@H](C)[C@@H](O[C@@H]2CC[C@H](N(C)C)[C@@H](C)O2)/C=C/C=C/C[C@@H](C)OC(=O)C[C@H]1O`, the AC50 was 11.2 µM (active).

In the case of `C=CC1=C(C(=O)O)N2C(=O)[C@@H](NC(=O)/C(=N\O)c3csc(N)n3)[C@H]2SC1` (stereo in doubt), the outcome was inactive.

Turning to `O=C1Nc2ccc(Cl)cc2C(c2ccccc2)=NC1O` (configuration not stated), the result was inactive.

In the case of `C[C@]12CC[C@@H]3c4ccc(OC(=O)N(CCCl)CCCl)cc4CC[C@H]3[C@@H]1CC[C@@H]2OP(=O)(O)O`, the result was inactive.

As for `Nc1nc(Cl)nc2c1ncn2[C@H]1C[C@H](O)[C@@H](CO)O1`, the result was inactive.

`CO/N=C(/C(=O)N[C@@H]1C(=O)N2C(C(=O)O)=C(COC(N)=O)CS[C@H]12)c1ccco1`: the result was inactive.

Turning to `COC(=O)C(c1ccccc1)C1CCCCN1` (configuration not stated), the outcome was inactive.

As to `CC(=O)N=c1sc(S(N)(=O)=O)nn1C`, the result was inactive.

Regarding `CN1CCN(C(c2ccccc2)c2ccc(Cl)cc2)CC1` (configuration not stated), the concentration at half-maximal activity (AC50) was 10 µM (active).

In the case of `C=CC[C@@H]1C=C(C)C[C@H](C)C[C@H](OC)[C@H]2O[C@@](O)(C(=O)C(=O)N3CCCC[C@H]3C(=O)O[C@H](C(C)=C[C@@H]3CC[C@H](O)[C@H](OC)C3)[C@@H](C)[C@@H](O)CC1=O)[C@@H](C)C[C@@H]2OC`, the result was inactive.

With `CN1C[C@H](C(=O)N[C@]2(C)O[C@@]3(O)[C@@H]4CCCN4C(=O)[C@H](Cc4ccccc4)N3C2=O)C=C2c3cccc4[nH]cc(c34)C[C@H]21`, the result was inactive.

Regarding `N#Cc1ccc(C(c2ccc(C#N)cc2)n2cncn2)cc1`, the result was inactive.

As to `Cc1c(N)nc([C@H](CC(N)=O)NC[C@H](N)C(N)=O)nc1C(=O)N[C@H](C(=O)N[C@H](C)[C@@H](O)[C@H](C)C(=O)N[C@H](C(=O)NCCc1nc(-c2nc(C(=O)NCCCCN=C(N)N)cs2)cs1)[C@@H](C)O)[C@@H](O[C@@H]1O[C@@H](CO)[C@@H](O)[C@H](O)[C@@H]1O[C@H]1O[C@H](CO)[C@@H](O)[C@H](OC(N)=O)[C@@H]1O)c1cnc[nH]1`, the outcome was inactive.

Take `CNCCC=C1c2ccccc2CCc2ccccc21`: the AC50 was 7.94 µM (active).

In the case of `C[C@](O)(CS(=O)(=O)c1ccc(F)cc1)C(=O)Nc1ccc(C#N)c(C(F)(F)F)c1`, the result was inactive.

On to `CC(=O)NC[C@H]1CN(c2ccc(N3CCOCC3)c(F)c2)C(=O)O1`, for which the result was inactive.

As to `CC[C@H]1OC(=O)[C@H](C)C(=O)[C@H](C)[C@@H](O[C@@H]2O[C@H](C)C[C@H](N(C)C)[C@H]2O)[C@](C)(OC)C[C@@H](C)C(=O)[C@H](C)[C@H]2N(CCCCn3cnc(-c4cccnc4)c3)C(=O)O[C@]12C`, the outcome was inactive.

As for `Nc1ccn(C[C@@H](CO)OCP(=O)(O)O)c(=O)n1`, the result was inactive.

On to `C[N+]1(C)[C@@H]2CC(OC(=O)C(O)(c3cccs3)c3cccs3)C[C@H]1[C@@H]1O[C@@H]12` (some centres not stated), for which the outcome was inactive.

On to `Nc1nc(=O)n([C@@H]2CS[C@H](CO)O2)cc1F`, for which the result was inactive.

`Nc1ccn([C@@H]2CS[C@H](CO)O2)c(=O)n1`: the outcome was inactive.

Consider `Cc1nnc2n1-c1ccc(Cl)cc1C(c1ccccc1)=NC2`, for which the outcome was inactive.

On to `COc1cc(C)c(/C=C/C(C)=C/C=C/C(C)=C/C(=O)O)c(C)c1C`, for which the outcome was inactive.

Regarding `O=C(O)c1cc(N=Nc2ccc(O)c(C(=O)O)c2)ccc1O`, the outcome was inactive.

Consider `CCOC(=O)C1=C(COCCN)NC(C)=C(C(=O)OC)C1c1ccccc1Cl` (configuration not stated), for which the result was inactive.

On to `CCCCCCCCCCCCCCCC(=O)OCCC1CCN(CCCN2c3ccccc3Sc3ccc(S(=O)(=O)N(C)C)cc32)CC1`, for which the outcome was inactive.

Regarding `CC(=O)S[C@@H]1CC2=CC(=O)CC[C@]2(C)[C@H]2CC[C@@]3(C)[C@@H](CC[C@@]34CCC(=O)O4)[C@H]12`, the result was inactive.

With `O=C(O)C[C@H](O)C[C@H](O)/C=C/c1c(C2CC2)nc2ccccc2c1-c1ccc(F)cc1`, the result was inactive.

For `CN[C@@H]1CCc2[nH]c3ccc(C(N)=O)cc3c2C1`, the result was inactive.

As for `CN1CCN(CCC=C2c3ccccc3Sc3ccc(S(=O)(=O)N(C)C)cc32)CC1`, the AC50 was 4.47 µM (active).

For the origin of these results see PubChem BioAssay (NCATS).
